Laboratory results from PubChem BioAssay AID463195 (Sanford-Burnham Center for Chemical Genomics, 2010).
The campaign covered roughly 330,000 compounds. About 4,600 (1.4%) were called active. This excerpt belongs to a sample that is enriched for actives. Values without a mark were called inactive.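 Rule for the calls: active = inhibition of 40% or more at the single tested concentration; inactive = the rest.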

Experiment: growth inhibitors of isogenic TIM10 control yeast, primary screen, counter-screen for tim10-1 yeast inhibitor project, luminescence, uHTS (AID 463195);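 note: wild-type TIM10 isogenic control strain grown at permissive 25 °C; 0% = DMSO yeast wells and 100% = minimal medium wells without yeast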
Details: S. cerevisiae TIM10 strain growth, BacTiter-Glo luminescence, 24 h; at 10 µM; hits give high values

Row | Structure (SMILES) | inhibition
1 | Cc1ccc(NC(=S)N/N=C2/CCCc3c(C)cc(C)cc32)cc1 | -3.6%
2 | Fc1cccc(Cl)c1CSc1ccc(-c2ccco2)nn1 | 46.6% (active)
3 | Cc1cccc(C(=O)NCC(=O)OCC(=O)N(C)CC(=O)Nc2ccccc2Cl)c1 | -5.14%
4 | CCN(C[C@H]1N[C@@](CC)(C(=O)OC)[C@H]2C(=O)N(Cc3ccccc3)C(=O)[C@@H]12)S(=O)(=O)c1ccc(C(F)(F)F)cc1 | 12.3%
5 | COc1ccc2c(c1)O/C(=C\c1ccccc1O)C2=O | 23.8%
6 | C=CCn1c(Cn2nnc3ccccc32)nnc1SCC(=O)N/N=C/c1cc(Br)cc(OC)c1O | -12.4%
7 | O=[N+]([O-])c1cc([N+](=O)[O-])c(Oc2cc(F)cc(F)c2F)cc1NN1CCCCC1 | -1.5%
8 | Cc1ccc(S(=O)(=O)N2CCOCC2)cc1C(=O)NC(=S)N(Cc1ccccc1)C(C)C | 15.5%
9 | CCn1c(/C=C/c2ccc([N+](=O)[O-])o2)nc2ccccc2c1=O | 49.9% (active)
10 | Cc1nn(Cc2ccccc2Cl)c(C)c1NC(=O)Cn1nc([N+](=O)[O-])c(Cl)c1C | 2.84%
11 | C[C@]12CC[C@H](O)CC1=CCC1C2CC[C@@]2(C)C1CC[C@@H]2NC(=O)CCC(=O)O (stereo partly drawn) | -2.58%
12 | COc1ccc(C/C(N)=N/OC(=O)c2ccco2)cc1OC | -7.79%
13 | Cc1ccc(C)c(NC(=O)C2Cc3ccccc3CN2C(=O)OCc2ccccc2)c1 (stereo not drawn) | 27.9%
14 | O=C(Nc1cc(S(=O)(=O)Nc2ccc(Cl)cc2)ccc1O)c1ccc(F)cc1F | -2.9%
15 | CCC1=NN(C(=O)Cc2ccc([N+](=O)[O-])cc2)C(O)(c2ccc(Br)cc2)C1 (stereo not drawn) | 27%
16 | CCc1ccc(CN2C(=O)c3ccccc3C2C(=O)NCC2CCCO2)cc1 (stereo not drawn) | -1.35%
17 | COc1ccc(C2=NS(=O)(=O)N(C)C(C(=O)NC(C)c3ccccc3)=C2)cc1 (stereo not drawn) | -4.03%
18 | CN1CCN(c2ccccc2NC(=O)COc2ccc(C3CCCCC3)cc2)CC1 | 40.4% (active)
19 | O=C(/C=C/c1ccc(Cl)cc1Cl)c1cccnc1 | 8.99%
20 | CC(=O)c1ccc(Oc2cc(C)nc(-n3nc(C)cc3C)n2)cc1 | 17.9%
21 | CC(C)NC(=O)NC(=O)CSc1nnc(-c2ccccc2F)n1N | 5.49%
22 | CCN(CC)S(=O)(=O)c1ccc(-c2cn3ccc(C)cc3n2)cc1 | 11.7%
23 | CCN(CC)CCN(C(=O)c1ccc(N2C(=O)CCC2=O)cc1)c1nc2cc3c(cc2s1)OCO3 | -10.9%
24 | C/C(CC(=O)Nc1cccc(C(F)(F)F)c1)=N\NC(=O)C(=O)NCC(C)C | 10.5%

Row | Structure (SMILES) | inhibition
25 | CC[C@@H]1Cc2cc(O)ccc2C2=C1c1ccc(O)cc1C[C@H]2CC | 58.9% (active)
26 | N/C(=N\OC(=O)CCc1ccccc1)c1cccnc1 | -2.8%
27 | O=C(c1ccccn1)c1ncc(C(F)(F)F)cc1Cl | -12.3%
28 | CC(C)C(NC(=O)C1CCC(C(C)(C)C)CC1)C(=O)NCCCN1CCCCC1 (stereo not drawn) | 6.75%
29 | CCC1(CC)NC(=O)N(Cc2nc3ccccc3s2)C1=O | 0.882%
30 | CCOC(=O)c1ccc(N2C(=O)CC(N3CCN(C(=O)c4ccccc4)CC3)C2=O)cc1 (stereo not drawn) | 1.01%
31 | CCOc1ccc(N(CC(=O)NCC2CCCO2)S(=O)(=O)c2ccc(C)cc2)cc1 (stereo not drawn) | 16.8%
32 | O=C(CCNS(=O)(=O)c1ccc(Br)cc1)NCC1CCCO1 (stereo not drawn) | -3.43%
33 | Cc1cccc(C)c1NC(=O)N1CC(C)OC(C)C1 (stereo not drawn) | -0.538%
34 | CCOC(=O)CCCNC(=O)COC(=O)c1cc(Br)c(Br)s1 | 10.3%
35 | COC(=O)c1c(NC(=O)CN2CCN(S(=O)(=O)c3ccccc3[N+](=O)[O-])CC2)sc2c1CCC(C)C2 (stereo not drawn) | 14.5%
36 | NC(=S)N/N=C/c1coc2cc(Cl)ccc2c1=O | 42.4% (active)
37 | COc1ccccc1CNC(=O)COc1ccc(C)nc1[N+](=O)[O-] | 9.85%
38 | CCn1c(=O)c2ccccc2n(CC(=O)N2CCCc3ccccc32)c1=O | -2.71%
39 | C#CCOCCOCCOCCNc1nc(N2CCN(C(=O)[C@H](CCC(=O)O)n3cc(C(N)CO)nn3)CC2)nc(N2CCN(C(=O)[C@H](CCCCN)n3cc(C(N)CC(C)C)nn3)CC2)n1 (stereo partly drawn) | -1.57%
40 | O=c1c2c(-c3ccccc3)ccnc2[nH]n1-c1ccccc1 | -17.3%
41 | C=C(C)COc1ccc(-c2ncncc2-c2ccc(OC)cc2)c(O)c1 | 17.4%
42 | CCc1c(C)nc(N)n2c(SCC(=O)NC3CCCCC3)nnc12 | -10.7%
43 | O=C(Nc1cccc(S(=O)(=O)N2CCCC2)c1)c1cncc(Br)c1 | 97% (active)
44 | Cc1cc(SCc2c(F)cccc2Cl)nc(=O)[nH]1 | 9.07%
45 | CC(C)CC(=O)NC(=S)Nc1cc(C(=O)O)ccc1Cl | -4.57%
46 | COc1ccc(CN2CCNC(=O)C2CC(=O)N(C)Cc2ccccn2)cc1OC (stereo not drawn) | 10.2%
47 | CN1C(=O)/C(=C\c2cc(Br)cs2)c2ccccc21 | 30.2%
48 | O=C(CSc1cccc[n+]1[O-])c1ccc(-c2ccccc2)cc1 | 42% (active)

Row | Structure (SMILES) | inhibition
49 | CS(=O)(=O)N(CC(=O)N1CCOCC1)c1ccc2c3c(cccc13)CC2 | 8.14%
50 | CC(=O)Nc1ccc(CC#N)cc1 | 12.5%
51 | COc1ccc(N2CCN(C(=O)/C(C#N)=C/c3ccccc3)CC2)cc1 | 36%
52 | O=C(CCC(=O)N1CCN(S(=O)(=O)c2ccccc2)CC1)NC1CCCc2ccccc21 (stereo not drawn) | 8.6%
53 | CCOCCn1[nH]c2ccccc2c1=O | 2.98%
54 | CC1CCN(Cc2nc3c(c(=O)n(C)c(=O)n3C)n2CCc2ccccc2)CC1 | 3.96%
55 | C/C(=N/NC(=O)c1ccncc1)c1ccc2c(c1)OCO2 | -3.5%
56 | O=C(CCN1C(=O)[C@@H]2Cc3ccccc3CN2C1=O)NCc1ccccc1 | 4.78%
57 | COc1ccc(OCc2cc(C(=O)N3CCCC3)no2)c2ccccc12 | -11.8%
58 | Cc1ccc(CNC(=O)c2cccc3c2C(=O)c2ccc(N4CCC(C)CC4)cc2S3(=O)=O)cc1 | 4.75%
59 | O=C(Nc1ccc(Br)cn1)c1ccc([N+](=O)[O-])o1 | 57.3% (active)
60 | Cc1ccc(S(=O)(=O)n2nc(OC(=O)C(C)(C)C)cc2N)cc1 | 17.1%
61 | COc1ccc(C(CNC(=O)COc2ccc([N+](=O)[O-])cc2)N2CCCCC2)cc1 (stereo not drawn) | 8.46%
62 | Cc1cccc(C)c1NC(=O)Nc1ccccc1-n1ccnc1 | 3.36%
63 | CCCCc1cc2c(s1)CCCC/C2=N/O | 22.6%
64 | NC(=O)c1ccsc1NC(=O)c1ccco1 | 8.27%
65 | O=C(NCc1ccccc1)C1CCCN(c2nc3ccsc3c(=O)s2)C1 (stereo not drawn) | -2.48%
66 | Cc1ccnc(SCC(=O)Nc2cccc(S(=O)(=O)N3CCOCC3)c2)n1 | -2.35%
67 | COCCNC(=O)C(OC(=O)c1cccs1)c1ccc(F)cc1 (stereo not drawn) | 10.9%
68 | O=C(Nc1ccc(Cl)cc1)OCc1cc(-c2ccccc2)on1 | 6.71%
69 | CCOC(=O)c1cnn(Cc2ccccc2Cl)c1N | 1.13%
70 | CCN(CC)CC(=O)c1c[nH]c2ccc(OC)cc12 | -7.94%
71 | COC(=O)c1ccc(OC(=O)c2nn(C)cc2Cl)c(OC)c1 | 8.9%
72 | N/C(=N\OC(=O)Cc1ccccc1[N+](=O)[O-])c1ccc(Br)cc1 | 57.9% (active)

Row | Structure (SMILES) | inhibition
73 | COc1ccc(C(=O)O/N=C(\N)Cc2ccc(Cl)cc2Cl)cc1OC | 85.8% (active)
74 | CN(C)CCCN(C(=O)c1ccc(S(=O)(=O)N2CCCc3ccccc32)cc1)c1nc2ccc(F)cc2s1 | 40.9% (active)
75 | Nc1ncnc2c1ncn2[C@@H]1O[C@H](CNS(=O)(=O)c2ccc(-c3ccno3)s2)[C@@H](O)[C@H]1O | -1.72%
76 | C=CCSc1nnc(N2C(=O)C(O)=C(C(=O)c3ccco3)C2c2ccc(F)cc2)s1 (stereo not drawn) | 1.92%
77 | O=C1Oc2ccccc2C(=O)/C1=C/c1ccccc1O | 61.4% (active)
78 | CC(C(=O)Nc1ccc(F)c(F)c1F)N1CCCCCC1 (stereo not drawn) | -12.6%
79 | Cc1ccc2nc(N3CCN(C(=O)c4ccco4)CC3)sc2c1 | -6.8%
80 | COc1ccccc1N1N=C(c2cccs2)CC1c1ccccc1 (stereo not drawn) | 23%
81 | Cc1cc(C(F)(F)F)nc(SCC(=O)Nc2nccs2)n1 | 2.33%
82 | CC(CC(=O)Nc1ccccc1)n1ccnc1 (stereo not drawn) | -0.308%
83 | O=C(Nc1cccc(Cl)c1)C1CCCN(c2cnccn2)C1 (stereo not drawn) | 42.8% (active)
84 | O=C(CN1CCN(S(=O)(=O)c2ccc3ccccc3c2)CC1)NC(=O)NC1CCCCC1 | 44.2% (active)
85 | NS(=O)(=O)c1ccc(NC(=S)NC(=O)c2cccc(Br)c2)cc1 | 19.3%
86 | CCOc1ccc(N2C(=O)Nc3ccccc3C2(O)C(=O)NCc2ccco2)cc1 (stereo not drawn) | -6.83%
87 | COc1ccc(-c2cc3n(n2)CCc2nc4ccccc4n2-3)cc1 | 17.5%
88 | Cc1ccccc1C(=O)NC(=S)Nc1ccc(N2CCN(C(=O)c3ccccc3)CC2)cc1 | -9.29%
89 | CCc1ccc(S(=O)(=O)Nc2cc3c(cc2N2CCCCC2)n(C)c(=O)c(=O)n3C)cc1 | 18%
90 | O=[N+]([O-])c1ccccc1/C=C/CN1CCCC(CO)C1 (stereo not drawn) | -25%
91 | Cc1ccc(-c2nn(C(C)(C)C)c3ncnc(N)c23)cc1 | 46.3% (active)
92 | CC(=NCc1ccc2c(c1)OCO2)C1=C(O)c2ccccc2C1=O | 70.5% (active)
93 | CCC(C)(C)n1nnnc1C(c1cccs1)N1CCN(c2nc3ccccc3s2)CC1 (stereo not drawn) | 37.8%
